Consider twelve compounds from PubChem BioAssay (NCATS).

A short description of assay [1]: Quantitative High-Throughput drug screen in 47 multiple myeloma cell lines against the NCATS MIPE library collection: Delta47_JCRB cell viability assay (AID 1918925; note: nearly all actives have a fitted effect of over 45% in size). In short, it runs like this: (§1)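 CellTiter-Glo ATP luminescence gave viability after 48 h compound treatment at 37C of 500 multiple myeloma cells per well. Normalisation used DMSO-only wells as 100% and media-only wells as 0% viability; primary qHTS of approved and investigational drugs.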

Assay [2] is described as follows: Quantitative High-Throughput drug screen in 47 multiple myeloma cell lines against the NCATS MIPE library collection: ARP1_JJKsccF8 cell viability assay (AID 1918928; note: nearly all actives have a fitted effect of over 40% in size). In short, it runs like this:
(§2)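 Cell viability inhibition in this qHTS is measured via ATP content (CellTiter-Glo) after 48 h drug exposure at 37 °C. Wells hold 500 cells; DMSO-treated wells define 100% and medium-only wells 0%.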

Assay [3] is described as follows: Quantitative High-Throughput drug screen in 47 multiple myeloma cell lines against the NCATS MIPE library collection: ARD_JJKsccE7 cell viability assay (AID 1918929). In short, it runs like this: as §1
Assay [4] in a line: Quantitative High-Throughput drug screen in 47 multiple myeloma cell lines against the NCATS MIPE library collection: Karpas620_DSMZ cell viability assay (AID 1918959). Note: nearly all actives have a fitted effect of over 30% in size. In short, it runs like this:
(§3)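 Myeloma cells (500 per well) were exposed to MIPE 4.0 compounds by pin transfer and incubated 48 hours at 37C, 5% CO2. Viability was read as ATP by CellTiter-Glo luminescence, normalised to DMSO (100%) and media-only (0%) wells.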

Assay [5] can be described thus: Quantitative High-Throughput drug screen in 47 multiple myeloma cell lines against the NCATS MIPE library collection: KMM1_JCRB cell viability assay (AID 1918960). Note: nearly all actives have a fitted effect of over 30% in size. In short, it runs like this: as §2
A short description of assay [6]: Quantitative High-Throughput drug screen in 47 multiple myeloma cell lines against the NCATS MIPE library collection: Karpas417_ECACC cell viability assay (AID 1918961). The note with it: Karpas417 myeloma viability, CellTiter-Glo ATP luminescence, 48 h; viability (% of DMSO): at 45.8 µM (top of the series). In short, it runs like this: as §1
Assay [7] is described as follows: Quantitative High-Throughput drug screen in 47 multiple myeloma cell lines against the NCATS MIPE library collection: KHM11_PLB cell viability assay (AID 1918962). Note: nearly all actives have a fitted effect of over 35% in size. In short, it runs like this: as §3
Assay [8] in a line: Quantitative High-Throughput drug screen in 47 multiple myeloma cell lines against the NCATS MIPE library collection: JIM3_ECACC cell viability assay (AID 1918963; note: nearly all actives have a fitted effect of over 35% in size). The procedure, abridged:
as §3

Assay [9] is described as follows: Quantitative High-Throughput drug screen in 47 multiple myeloma cell lines against the NCATS MIPE library collection: JIM1_ECACC cell viability assay (AID 1918964). The procedure, abridged:
as §1

The nature of assay [10]: Quantitative High-Throughput drug screen in 47 multiple myeloma cell lines against the NCATS MIPE library collection: INA6_PLB cell viability assay (AID 1918965; note: nearly all actives have a fitted effect of over 55% in size). The procedure, abridged:
as §1

Assay [11] is described as follows: Quantitative High-Throughput drug screen in 47 multiple myeloma cell lines against the NCATS MIPE library collection: JJN3_DSMZ cell viability assay (AID 1918966; note: nearly all actives have a fitted effect of over 50% in size). In short, it runs like this:
as §1

Assay [12] in a line: Quantitative High-Throughput drug screen in 47 multiple myeloma cell lines against the NCATS MIPE library collection: KMS12BM_JCRB cell viability assay (AID 1918971). Note: nearly all actives have a fitted effect of over 35% in size. The procedure, abridged: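 Inhibition of cell viability is measured here. Each line was plated at 500 cells per well, treated with MIPE 4.0 drugs, kept 48 hours at 37C, then assayed for ATP content by CellTiter-Glo luminescence.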

Assay [13] can be described thus: Quantitative High-Throughput drug screen in 47 multiple myeloma cell lines against the NCATS MIPE library collection: KMS12PE_JCRB cell viability assay (AID 1918972). Note: nearly all actives have a fitted effect of over 30% in size. In short, it runs like this: as §1
The nature of assay [14]: Quantitative High-Throughput drug screen in 47 multiple myeloma cell lines against the NCATS MIPE library collection: KMS20_JCRB cell viability assay (AID 1918973). Note: nearly all actives have a fitted effect of over 45% in size. In short, it runs like this: as §1
Assay [15] can be described thus: Quantitative High-Throughput drug screen in 47 multiple myeloma cell lines against the NCATS MIPE library collection: EJM_DSMZ cell viability assay (AID 1918926; note: nearly all actives have a fitted effect of over 30% in size). In short, it runs like this: as §1
The nature of assay [16]: Quantitative High-Throughput drug screen in 47 multiple myeloma cell lines against the NCATS MIPE library collection: AMO1_DSMZ cell viability assay (AID 1918927; note: nearly all actives have a fitted effect of over 30% in size). The procedure, abridged: as §1
A short description of assay [17]: Quantitative High-Throughput drug screen in 47 multiple myeloma cell lines against the NCATS MIPE library collection: Karpas25_ECACC cell viability assay (AID 1918968; note: nearly all actives have a fitted effect of over 35% in size). The procedure, abridged:
as §1

Assay [18] can be described thus: Quantitative High-Throughput drug screen in 47 multiple myeloma cell lines against the NCATS MIPE library collection: KMS21BM_JCRB cell viability assay (AID 1918974). The note with it: ATP luminescence, 48 h; viability: at 45.8 µM (top of the series) unless noted. In short, it runs like this:
as §1

The nature of assay [19]: Quantitative High-Throughput drug screen in 47 multiple myeloma cell lines against the NCATS MIPE library collection: H1112_PLB cell viability assay (AID 1918967; note: nearly all actives have a fitted effect of over 30% in size). In short, it runs like this:
as §1

The nature of assay [20]: Quantitative High-Throughput drug screen in 47 multiple myeloma cell lines against the NCATS MIPE library collection: KMS27_JCRB cell viability assay (AID 1918970). Note: nearly all actives have a fitted effect of over 30% in size. In short, it runs like this:
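Viability inhibition screen, 48 h compound exposure, luminescent ATP read-out.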

Each structure is given as a SMILES string. Inconclusive results are not listed. Calls of active or inactive are those of the source. Calls come from the whole dose curve; as a rule, active = well fitted curve in the direction sought with a large enough effect; inconclusive = small, poorly fitted or top-dose-only effect, or another doubt; inactive = no such curve, though single readings can be large; an effect the other way counts as inactive or inconclusive.
Potency is the fitted concentration of half-maximal effect.

As for `CN(c1ncccc1CNc1nc(Nc2ccc3c(c2)CC(=O)N3)ncc1C(F)(F)F)S(C)(=O)=O`, the Potency in assay [1] was 3.72 µM (active); in assay [2], 9.35 µM (active); in [3], 2.64 µM (active); in assay [4], 1.48 µM (active); in assay [5], 3.32 µM (active); in assay [6], 1.87 µM (active). For the same compound, the Potency in [7] is 2.96 µM (active); in assay [8], 5.9 µM (active); in [9], 3.32 µM (active); in assay [10] it was 2.64 µM (active); in assay [11], 2.64 µM (active); in assay [12], 9.35 µM (active). Also, the Potency in assay [13] is 8.33 µM (active); in assay [14], 3.32 µM (active).
`CC[C@@H]1C(=O)N(C)c2cnc(Nc3ccc(C(=O)NC4CCC(N5CCN(CC6CC6)CC5)CC4)cc3OC)nc2N1C(C)C` (stereo not given in full): the Potency in assay [15] was 0.743 µM (active); in [16], 0.118 µM (active); in assay [2] it was 0.132 µM (active); in [5] it was 0.0526 µM (active); in assay [6] it was 3.32 µM (active); in [7], 8.33 µM (active). Also, the Potency in assay [8] was 0.0418 µM (active); in [10], 0.187 µM (active); in [11], 2.64 µM (active); in assay [17] it was 5.26 µM (active); in assay [12], 0.0743 µM (active); in assay [13], 2.96 µM (active). Further, the results for the Potency in assay [14] and in assay [18] were 4.18 µM (active) and 0.935 µM (active), respectively.
Turning to `COc1cc(Nc2ncc(F)c(Nc3ccc4c(n3)N(COP(=O)(O)O)C(=O)C(C)(C)O4)n2)cc(OC)c1OC`, the Potency is 23.5 µM (active) in assay [15]; 5.26 µM (active) in assay [16]; 1.18 µM (active) in [3]; 1.18 µM (active) in assay [5]; 1.05 µM (active) in assay [6]; 1.48 µM (active) in assay [7]. The Potency in assay [10] is 0.833 µM (active); in assay [19], 1.66 µM (active); in assay [17], 3.32 µM (active); in assay [14] it was 1.66 µM (active); in assay [18], 0.743 µM (active).
As to `CC(C)(O)CCc1ccc(OCc2cc(-c3cccc(OC(F)F)c3)c3ncccc3c2)cc1`, the Potency entry in assay [15], in assay [16], in assay [3], in assay [4], in [5] and in assay [8] was “inactive” each time. For the same compound, the Potency result in assay [12] and in [13] was “inactive” throughout.
With `CN(C)Cc1c(C(=O)NCCOc2ccc(C(=O)NO)cc2)oc2ccccc12`, the Potency in [15] is 1.87 µM (active); in [2], 0.526 µM (active); in [3], 0.59 µM (active); in [4], 0.743 µM (active); in assay [5] it was 0.469 µM (active); in [6] it was 0.372 µM (active). Further, the Potency in assay [7] was 1.87 µM (active); in assay [8] it was 2.96 µM (active); in assay [9], 0.418 µM (active); in [10] it was 0.187 µM (active); in assay [11] it was 0.833 µM (active); in assay [19], 1.87 µM (active). Further, the Potency is 0.662 µM (active) in assay [17]; 0.264 µM (active) in assay [20]; 0.469 µM (active) in assay [12]; 0.418 µM (active) in assay [13]; 0.372 µM (active) in [14]; 0.0469 µM (active) in [18].
`Cc1nc(Nc2n[nH]c3c2CN(C(=O)N[C@H](CN(C)C)c2ccccc2)C3(C)C)c2sccc2n1`: the Potency in assay [15] is 1.48 µM (active); in assay [16] it was 0.0743 µM (active); in [2] it was 0.469 µM (active); in assay [4] it was 2.64 µM (active); in assay [5], 0.105 µM (active); in [7] it was 0.0132 µM (active). For the same compound, the Potency in [8] is 0.0469 µM (active); in assay [10], 0.0059 µM (active); in [11] it was 4.18 µM (active); in assay [19], 1.66 µM (active); in assay [17], 0.526 µM (active); in assay [12], 0.743 µM (active). For the same compound, the Potency in assay [14] was 0.105 µM (active).
For the compound `O=C(O)CO.[NH2-].[NH2-].[Pt+2]`, the Potency result in assay [15], in assay [16], in assay [2], in assay [4], in [5] and in assay [8] was “inactive” throughout. For the same compound, the Potency entry in assay [9], in assay [11], in assay [19], in assay [17], in assay [12] and in [13] was “inactive” throughout.
As for `Cc1nc2ccc(CN(C)c3ccc(C(=O)N[C@@H](CCC(=O)O)C(=O)O)s3)cc2c(=O)[nH]1`, the Potency result in [15], in assay [4], in [6], in assay [19] and in assay [17] was “inactive” each time. The Potency in [2] was 0.0209 µM (active); in [8], 0.0935 µM (active); in assay [10] it was 0.0418 µM (active); in assay [13], 0.0662 µM (active).
On to `CCCCCN(CCC12CC3CC(CC(C3)C1)C2)C(=O)NCCCc1ccncc1`, for which the Potency is 23.5 µM (active) in assay [15]; 14.8 µM (active) in [16]; 11.8 µM (active) in [3]; 2.96 µM (active) in assay [4]; 16.6 µM (active) in assay [10]; 26.4 µM (active) in assay [12]. Further, the Potency in [13] is 4.69 µM (active); in assay [14] it was 18.7 µM (active). Moreover, the Potency entry in [5] was “inactive”.
For the compound `CC(C)Nc1cc(C(F)(F)F)cc2nc(NC(=O)c3cccnc3)nn12`, the Potency in assay [15] was 14.8 µM (active). Moreover, the Potency entry in assay [3], in [4], in assay [5], in [8], in assay [19] and in assay [17] was “inactive” each time. The Potency result in assay [20] and in [13] was “inactive” each time.
Take `CC(C)c1cc(C(=O)N2Cc3ccc(CN4CCN(C)CC4)cc3C2)c(O)cc1O`: the Potency in assay [15] was 1.48 µM (active); in assay [16] it was 0.132 µM (active); in assay [2] it was 0.209 µM (active); in [4], 0.166 µM (active); in assay [5] it was 0.105 µM (active); in [7], 0.0935 µM (active). Also, the Potency is 0.187 µM (active) in assay [8]; 0.0743 µM (active) in assay [9]; 0.118 µM (active) in assay [10]; 0.209 µM (active) in assay [11]; 0.166 µM (active) in assay [17]; 0.132 µM (active) in [20]. Moreover, the Potency in [12] was 0.264 µM (active); in [13], 0.118 µM (active); in assay [14] it was 0.187 µM (active).
For the compound `COc1cc2nccc(Oc3ccc(NC(=O)C4(C(=O)Nc5ccc(F)cc5)CC4)cc3)c2cc1OC`, the Potency is 2.96 µM (active) in assay [15]; 1.87 µM (active) in assay [16]; 16.6 µM (active) in [2]; 2.96 µM (active) in assay [3]; 5.26 µM (active) in assay [4]; 2.96 µM (active) in [5]. Besides, the Potency was 14.8 µM (active) in assay [8]; 1.66 µM (active) in assay [11]; 11.8 µM (active) in assay [19]; 5.26 µM (active) in [17]; 11.8 µM (active) in [12]; 7.43 µM (active) in assay [13]. In [6], the Potency result was “inactive”.
